Platelet DG rel – platelet dense granule release activity; human platelet-rich plasma, SFLLRN dense granule ATP release, luminescence; inhibition, %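 (compounds screened at 7.5 µM in platelet-rich plasma)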; 0.22% of 300,000 active;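 active means mean replicate score, as percent of positive control, at or above 50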
SENP8 block-1 – inhibitors of human SENP8 protease; purified SENP8, Z-RLRGG-aminoluciferin cleavage, luminescence; inhibition, % at 10 µM; 1.2% of 330,000 active; Q96LD8; in the data active means inhibition above about 50%
Target sequence (Q96LD8 whole entry, looked up): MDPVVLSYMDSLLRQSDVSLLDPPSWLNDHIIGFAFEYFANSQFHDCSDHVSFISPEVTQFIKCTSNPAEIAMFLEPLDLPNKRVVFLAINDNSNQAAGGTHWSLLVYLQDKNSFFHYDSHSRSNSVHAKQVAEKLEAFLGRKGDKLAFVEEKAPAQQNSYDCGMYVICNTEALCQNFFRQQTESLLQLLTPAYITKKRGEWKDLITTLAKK
SENP6 block – blocks the human protease SENP6 | Recombinant SENP6 catalytic domain, aminoluciferin luminescence | 1.8% of 330,000 active | Q9GZR1 | inhibition, % at 10 µM;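 active means inhibition above about 50% at the single tested dose, limit read from the data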;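 further: plate controls were DMSO wells with enzyme for no effect and DMSO wells lacking enzyme for full effect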
SENP8 block-2 – inhibitors of human SENP8 protease. 0.64% of 360,000 active. inhibition, % at 20 µM. recombinant SENP8, Nedd8 substrate fluorescence. Q96LD8; in the data active means inhibition mostly above about 40%, no sharp cut-off; inactive means mostly below about 27%
SENP7 inh – inhibitors of human SENP7 protease; 1.5% of 330,000 active; Q9BQF6; AID 434973; recombinant SENP7, Z-RLRGG-aminoluciferin luminescence, 40 min; inhibition, % at 5 µM;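 active means inhibition above about 50% at the single test dose, limit read from the data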;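 further: plate controls were DMSO with enzyme for no effect and no enzyme buffer wells for full effect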
SENP8 confirm – confirmation of human SENP8 protease inhibitors. shares compounds with SENP7 inh. Recombinant SENP8, Z-RLRGG-aminoluciferin luminescence, 60 min. inhibition, % at 12.5 µM. 40% of 6,200 active;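 active means mean inhibition across replicates above about 50%, limit read from the data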
SENP6 conf – human SENP6 inhibition, confirmed | 58% of 6,200 active | inhibition, % at 12.5 µM | shares compounds with SENP7 inh | AID 488915 | recombinant SENP6, Z-RLRGG-aminoluciferin luminescence
SENP7 confirm – confirmation of human SENP7 protease inhibitors | shares compounds with SENP7 inh | recombinant SENP7, Z-RLRGG-aminoluciferin luminescence, 40 min | inhibition, % at 12.5 µM | 69% of 6,200 active
Casp3 SENP sel – selectivity test for SENP inhibitors: human caspase-3 inhibition. shares compounds with SENP7 inh. purified caspase-3, Z-DEVD-aminoluciferin luminescence, 60 min. inhibition, % at 12.5 µM. 60% of 6,200 active;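 active means mean inhibition above about 50%, limit read from the data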;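 further: plate controls were enzyme with DMSO for no effect and wells without caspase-3 for full effect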
Target sequence (P42574 28-227 limits assumed): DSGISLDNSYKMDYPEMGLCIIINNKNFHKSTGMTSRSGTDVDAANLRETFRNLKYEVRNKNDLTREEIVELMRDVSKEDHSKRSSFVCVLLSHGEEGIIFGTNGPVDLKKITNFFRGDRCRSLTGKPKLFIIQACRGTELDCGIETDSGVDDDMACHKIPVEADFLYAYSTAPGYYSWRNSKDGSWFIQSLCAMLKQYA
Luc interf – luminescence interference (SENP counter-screen); shares compounds with SENP7 inh; Pre-incubated SENP8/Z-RLRGG-aminoluciferin, luciferase luminescence interference; inhibition, % at 12.5 µM; 39% of 6,200 active;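 active means mean inhibition above about 50% when retested at one dose, limit read from the data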;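 further: plate controls were DMSO wells with completed reaction for no effect and substrate without enzyme for full effect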
An asterisk follows results filed as active; / = no result given. Sampled rows, rich in hits. Any-hit rate of the full collection: about 2.4%.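 How the source made its calls, unless noted: active means mean inhibition above about 50% in the one-dose retest (limit read from the data); inactive means the rest.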

SMILES	Platelet DG rel	SENP8 block-1	SENP6 block	SENP8 block-2	SENP7 inh	SENP8 confirm	SENP6 conf	SENP7 confirm	Casp3 SENP sel	Luc interf
N/C(=N\N=C\c1ccc(O)cc1O)N[N+](=O)[O-]	23.4	50.9*	14.5	11.5	52.2*	61.2*	60.2*	86.5*	88.4*	68.5*
C=Cc1cc(OC)c2c(c1)c(=O)oc1c2cc(OC)c2c(O)ccc(C3OC(C)C(O)C(C)(O)C3O)c21 (stereo not given)	/	/	/	-258.1	/	/	/	/	/	/
CCCCn1c(N)c(C(=O)OCCOC)c2nc3ccccc3nc21	-14.7	3.4	5.4	-454.1	4.2	/	/	/	/	/
COc1ccc(N2C(=O)C(=O)N(c3ccc(OC)cc3)P2(=O)N(CCCl)CCCl)cc1	/	/	/	11.6	/	/	/	/	/	/
CCOC(=O)c1ccc(NC(=O)c2c(O)[nH]c(=O)[nH]c2=O)cc1	13.7	66.2*	82.9*	18.0	71.9*	30.4	19.4	36.4	21.4	21.8
C[C@@H]1CN([C@@H](C)CO)C(=O)CCCn2nncc2CO[C@H]1CN(C)C(=O)Oc1ccc2ccccc2c1	/	/	/	7.2	/	/	/	/	/	/
CCNCC(O)c1cccc(O)c1 (stereo not given)	7.0	-7.0	-10.3	2.8	-6.9	/	/	/	/	/
COC(=O)C1=C(c2cccc3c2S(=O)(=O)c2ccccc2-3)C[C@@H]2CC[C@H]1N2C(=O)N1CCc2cc(OC)c(OC)cc2C1	/	-9.3	-3.4	19.9	0.8	/	/	/	/	/
CN1CC=C(/C=C/c2ccc(-c3ccccc3)cc2)CC1	1.0	75.6*	85.9*	/	81.5*	71.6*	87.6*	97.3*	87.7*	71.7*
COCCNC(=O)c1c(NC(=O)c2ccc(Br)o2)n(Cc2ccccc2)c2nc3ccccc3nc12	3.0	82.2*	82.8*	-289.9	41.7	4.8	37.7	17.1	4.2	2.6
Cc1cc(N=Nc2ccccc2C)ccc1N	14.0	76.4*	90.0*	55.3*	86.1*	81.1*	81.8*	95.9*	49.1	85.5*
CC12C(C(=O)O)C1(c1ccccc1)C2C(=O)O (stereo not given)	/	/	/	-1.3	/	/	/	/	/	/
Cc1nc2ccccc2c(=O)n1-c1c(Cl)cccc1Cl	/	/	/	13.6	/	/	/	/	/	/
Clc1ccccc1Nc1ncnc(-n2cccc2)n1	1.9	64.0*	81.5*	23.8	71.6*	67.1*	68.0*	91.1*	59.6*	48.0
CCCCn1c(NS(=O)(=O)c2ccc(C)cc2)c(C(=O)OCC)c2nc3ccccc3nc21	12.1	62.1*	92.8*	-287.9	8.2	20.4	32.2	3.9	-4.9	-15.3
CC(C)CCn1c(N)c(C(=O)NCc2cccs2)c2nc3ccccc3nc21	-0.3	87.5*	80.0*	-279.1	50.6*	-3.6	4.2	8.9	2.9	1.9
CCCNC1=C(C)C(=O)C2=C(C1=O)C(COC(N)=O)[C@]1(OC)C3NC3CN21 (stereo not given in full)	7.7	37.6	65.8*	32.1	29.1	-9.8	-5.3	-7.5	-2.9	-8.6
OCC1CN1C1CCCCC1 (stereo not given)	/	/	/	10.0	/	/	/	/	/	/
CCCCCn1c(NC(=O)c2ccco2)c(C(=O)OCC)c2nc3ccccc3nc21	2.6	79.6*	79.2*	-360.6	34.7	-0.4	5.6	1.7	-2.8	-6.0
CCCCNC(=O)c1c(N)n(CCCOC)c2nc3ccccc3nc12	1.3	85.9*	88.6*	-276.8	48.9	18.7	49.0	17.6	0.3	-7.4
Cc1c(N=Nc2c(O)[nH]c(=S)[nH]c2=O)c(=O)n(-c2ccccc2)n1C	8.6	-4.8	2.6	21.7	10.2	/	/	/	/	/
CC(C)N(C(=O)CCl)c1ccccc1	/	/	/	4.6	/	/	/	/	/	/
COCCCn1c(N)c(C(=O)OCCOC)c2nc3ccccc3nc21	-4.1	59.9*	58.3*	-472.5	57.2*	6.7	8.7	1.0	-1.9	-1.8
O=c1c([N+](=O)[O-])cn(O)cc1[N+](=O)[O-]	/	/	/	15.8	/	/	/	/	/	/
C=CCOC(=O)C1C(C(=O)O)C2(Cl)C(Cl)=C(Cl)C1(Cl)C2(Cl)Cl (stereo not given)	/	/	/	12.6	/	/	/	/	/	/
SMILES	Platelet DG rel	SENP8 block-1	SENP6 block	SENP8 block-2	SENP7 inh	SENP8 confirm	SENP6 conf	SENP7 confirm	Casp3 SENP sel	Luc interf
CCOc1ccc(NC(=O)c2c(O)[nH]c(=O)[nH]c2=O)cc1	56.3*	59.0*	74.4*	14.3	80.0*	71.3*	58.8*	94.9*	83.9*	39.3
C(#CCN1CCCC1)CN1CCCC1	/	8.6	-9.2	8.0	-1.5	/	/	/	/	/
C[C@]12CC[C@H](O)C[C@H]1CC[C@@H]1[C@@H]2CC[C@]2(C)C(=O)CC[C@@H]12	/	-1.7	-3.6	28.1	2.6	/	/	/	/	/
COc1ccc(OC)c(N2C(=O)NC(=O)/C(=C/c3ccc([N+](=O)[O-])s3)C2=O)c1	-4.6	16.0	55.0*	62.9*	10.5	-8.8	21.9	6.8	-4.6	-6.2
CCCCn1c(NC(=O)c2ccco2)c(C(=O)OCC)c2nc3ccccc3nc21	1.3	62.2*	83.8*	-270.6	-12.3	75.3*	89.1*	71.1*	5.2	-9.2
CCC(COC(=O)NC)NC(=O)Oc1cccc(C)c1 (stereo not given)	0.7	-5.6	-10.8	18.2	-9.7	/	/	/	/	/
COc1ccc(/C=C/C=C2C(=O)NC(=S)NC2=O)cc1	/	/	/	-31.0	/	/	/	/	/	/
Clc1ccccc1NC1=NCCCS1	8.7	8.7	8.4	13.5	-2.0	/	/	/	/	/
COc1cc(CN2CC=C(c3ccc(F)cc3)CC2)cc(OC)c1	-7.1	-11.3	-10.6	15.1	-9.8	/	/	/	/	/
O=C(N/N=C/c1c(O)n(C2CC2)c(=S)[nH]c1=O)c1ccccc1O	0.2	82.9*	81.5*	-234.6	82.6*	88.4*	85.5*	94.6*	87.4*	25.3
Nc1c2c(nc3sc4c(c13)CCCC4)CCCCC2	-13.2	69.3*	81.0*	13.3	71.7*	17.3	19.3	47.0	50.1*	9.2
CN(C)C(=O)Oc1ccc(OC(=O)c2ccccc2)cc1	32.1	80.7*	90.0*	10.6	5.0	64.9*	89.3*	98.2*	92.5*	50.9*
CNC(=O)Oc1cccc(-c2cn3cc(Cl)ccc3n2)c1	19.1	83.2*	85.3*	-271.6	83.2*	92.4*	94.7*	101.7*	94.8*	92.0*
Cc1ccccc1NS(=O)(=O)c1ccc(OCC(=O)N2CCN(C)CC2)cc1	3.5	9.2	0.6	1.7	7.6	/	/	/	/	/
CCC(c1ccc(C)cc1)N1C(=O)C2C3CCC(O3)C2C1=O (stereo not given)	/	9.0	-1.9	9.9	-4.8	/	/	/	/	/

Assay outcomes from PubChem BioAssay.
